For eleven molecules, Kinases covered results are on record in PMC7826789 (International Journal of Molecular Sciences, 2021).

Take `Nc1nccc(-c2c(-c3ccc(F)cc3)ncn2CCCN2CCOCC2)n1` [SB-216385]: the Kinases covered entry in the test on MAP2K4 is “MAP2K4”.
For the molecule `CN(C)C/C=C/C(=O)Nc1ccc(C(=O)Nc2cccc(Nc3ncc(Cl)c(-c4c[nH]c5ccccc45)n3)c2)cc1` [THZ1], the Kinases covered result in the test with MAP3K11 is “MAP3K11”; in the test on MAPK8, “MAPK8”.
As for `CCn1c(-c2nonc2N)nc2ccccc21` [SB-693162], in the test on MAP3K19, the Kinases covered entry is on record as “MAP3K19”.
As to `Cc1cccc(CC(=O)N2CCc3c2ccc(-c2cn(C)c4ncnc(N)c24)c3F)n1` [GSK2656157], the Kinases covered entry in the test with MAP3K2 is reported as “MAP3K2”.
As to `CC(C)(C)c1ccc(C(=O)Nc2cn3cc(-c4cccnc4)ccc3n2)cc1` [TPKI-58], the Kinases covered entry with MAP3K5 is reported as “MAP3K5”.
On to `Cc1cc(-c2ccc3c(c2)CC[C@@H](N[C@@H](C)c2ccccc2)C3)cnc1N` [GW412617], for which the Kinases covered entry with MAP4K2 is on record as “MAP4K2”.
As for `Cl.O=C1Nc2ccc(-c3cccnc3)cc2C1=Cc1cc(Br)c(O)c(Br)c1` [GW429374A], the Kinases covered entry with MAP4K4 is listed as “MAP4K4”.
Turning to `COCCNC(=O)c1ccc(-c2cc(C(=O)NC3CC3)cc(F)c2C)cc1` [GW868318], the Kinases covered entry with MAPK11 is reported as “MAPK11”.
Turning to `Cc1ccc(C(=O)NCC(N)=O)cc1-n1c(C)cc(OCc2ccc(F)cc2F)c(Br)c1=O` [PFE-PKIS 1], the Kinases covered result in the test on MAPK11 is on record as “MAPK11”.
Consider `Cc1cnc(Nc2ccc(F)cc2Cl)nc1-c1c[nH]c(C(=O)N[C@H](CO)c2cccc(Cl)c2)c1` [Vertex 11e], for which the Kinases covered entry in the test with MAPK1 was “MAPK1”; in the test on MAPK3 it was “MAPK3”.
Turning to `O=C1Nc2ccc(I)cc2C1=Cc1cc(Br)c(O)c(Br)c1` [GW305074X], the Kinases covered entry with MAPK3 is on record as “MAPK3”.
